Eleven compounds from PubChem BioAssay (NCATS) can be followed below.

The structures appear in SMILES notation. Where “and” joins values, the source holds several entries; their conditions need not be identical. Equal values may be shown once. Inconclusive results are not listed. Calls of active or inactive are those of the source. Unless noted, the call rests on the fitted dose curve; in most records, active means well fitted curve in the direction sought with a large enough effect; inconclusive means small, poorly fitted or top-dose-only effect, or another doubt; inactive means no such curve, though single readings can be large; an effect the other way counts as inactive or inconclusive.

In assay [1] the target is DNA repair nuclease/redox regulator APEX1 (Homo sapiens) (UniProt P27695). Put plainly: qHTS Validation Assay for Inhibitors of the Human Apurinic/apyrimidinic Endonuclease 1 (APE1) (AID 1705;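 further: TAMRA fluorescence gain over two minutes as APE1 cuts a quenched THF abasic duplex; on the % scale 0 is the no-effect control and ±100 the full control effect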). The method, boiled down:
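qHTS, 1536-well. APE1 + cpd 15 min RT → 50 nM TAMRA/BHQ-2 THF-abasic dsDNA substrate → kinetic fluorescence, 3 reads/60 s; delta(read3−read1) = reaction progress. No-enzyme buffer = negative control.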
For orientation: Quantitative high-throughput screening tests each substance at several concentrations.

The nature of assay [2]: Counterscreen for APE1 Inhibitors: Fluorescent Dye Displacement Validation Assay (AID 1707).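 Further: plate controls were ThO with dsDNA and no compound for no effect and ThO without dsDNA for full effect.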 In short, it runs like this:
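Thiazole Orange displacement from dsDNA: 250 nM ThO with 50 nM TAMRA-labelled abasic-site (tetrahydrofuran) duplex in 50 mM Tris-HCl pH7.5, 50mM NaCl, 2 mM MgCl2, 0.01% Tween-20. Loss of endpoint fluorescence (ex 480 nm, em 540 nm) flags DNA binders.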
On the technique in general: Counterscreens check selectivity or assay interference.

Assay [3] concerns the target Endonuclease 4 (Escherichia coli (strain K12)) (UniProt P0A6C1). Put plainly: Counterscreen for APE1 Inhibitors: qHTS Validation Assay for Inhibitors of Endonuclease IV (AID 1708). Further: on the % scale 0 is the no-effect control and ±100 the full control effect. The method, boiled down: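 Concentration-response counterscreen run identically to the APE1 assay: 15 min room-temperature preincubation of 2 nM enzyme with compound, reaction started with 50 nM quenched abasic DNA, progress taken from kinetic fluorescence.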

Assay [4] can be described thus: qHTS for differential inhibitors of proliferation of Plasmodium falciparum line 7G8 (AID 1815).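 Further: parasite growth measured after three days of incubation.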 Further: potency means the concentration at half of the fitted maximal effect.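 On activity change, negative = inhibition: plate controls were vehicle wells for no effect and reference inhibitor wells for full effect.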
A short description of assay [5]: qHTS for differential inhibitors of proliferation of Plasmodium falciparum line GB4 (AID 1816).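 Further: parasite growth measured after 72 h incubation.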 Further: potency means the concentration at half of the fitted maximal effect.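 On activity change, negative = inhibition: 0% = vehicle DMSO and -100% = reference inhibitor.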 The note with it: Potency: Plasmodium falciparum GB4 proliferation inhibition.
Assay [6] is described as follows: qHTS for differential inhibitors of proliferation of Plasmodium falciparum line 3D7 (AID 1876). Further: potency means the concentration at half of the fitted maximal effect.
Assay [7] is described as follows: Cell Viability - LYMP2-010 (AID 981). Further: nearly all actives have a fitted effect of over 55% in size. Further: potency means the concentration at half of the fitted maximal effect. In short, it runs like this: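 Human lymphoblastoid LYMP2-010 cells (2500/well) treated 24 h at 37 C in complete medium; viability read as intracellular ATP by CellTiter-Glo luminescence. AC50 from Hill fits of concentration-response data; tetraoctylammonium bromide positive control.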
Assay [8] can be described thus: Cell Viability - LYMP1-002 - Assay at 40 hr (AID 994). Further: nearly all actives have a fitted effect of over 60% in size. Further: potency means the concentration at half of the fitted maximal effect. In short, it runs like this:
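LYMP1-002 human lymphoblastoid cells (2500/well, complete medium) were treated with compounds for 40 hr at 37 C. Intracellular ATP was measured by CellTiter-Glo luminescence, and AC50 values came from Hill-equation fits of concentration-response data; tetraoctylammonium bromide was the positive control.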

Assay [9] in a line: Cell Viability - LYMP2-008 (AID 980). Further: nearly all actives have a fitted effect of over 60% in size. Further: potency means the concentration at half of the fitted maximal effect. The method, boiled down: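 LYMP2-008 lymphoblastoid cells (2500/well) plated 5 h, then treated 24 h at 37 C in complete medium. Viability read as intracellular ATP by CellTiter-Glo luminescence after 30 min at room temperature; AC50 from Hill fits.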
A short description of assay [10]: Cell Viability - LYMP2-012 (AID 982).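 Further: cellular ATP by luciferase luminescence where a drop means cytotoxicity; cells exposed to compound for one day before reading; nearly all actives have a fitted effect of over 55% in size.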 Further: potency means the concentration at half of the fitted maximal effect.
Assay [11] is described as follows: Cell Viability - LYMP2-016 (AID 984). Further: nearly all actives have a fitted effect of over 55% in size. Further: potency means the concentration at half of the fitted maximal effect. In short, it runs like this:
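Cells were seeded at 2500 per well and rested 5 hr before a 24 hr compound exposure at 37 C. Viability was then gauged as cellular ATP by luciferase luminescence, with AC50 values fitted to the Hill equation.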

Assay [12] in a line: Cell Viability - LYMP2-018 (AID 985). Further: nearly all actives have a fitted effect of over 50% in size. Further: potency means the concentration at half of the fitted maximal effect. In short, it runs like this:
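Human lymphoblastoid LYMP2-018 cells, 2500/well, settled 5 hr at 37 C then exposed to compound 24 hr at 37 C; intracellular ATP measured by CellTiter-Glo luminescence. AC50 from Hill-equation concentration-response fits.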

Assay [13] is described as follows: Cell Viability - LYMP2-022 (AID 987). Further: nearly all actives have a fitted effect of over 55% in size. Further: potency means the concentration at half of the fitted maximal effect. The method, boiled down:
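LYMP2-022 lymphoblastoid cells (2500/well, complete medium) were treated with compounds for 24 hours at 37 C; intracellular ATP was then read by CellTiter-Glo luminescence after 30 min at room temperature. AC50 values were derived from Hill-equation fits.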

Assay [14] can be described thus: Cell Viability - LYMP1-002 - Assay at 24 hr (AID 993). Further: potency means the concentration at half of the fitted maximal effect. In short, it runs like this: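 Human lymphoblastoid LYMP1-002 cells (2500/well) treated 24 h at 37 °C; viability as intracellular ATP by CellTiter-Glo luminescence. Tetraoctylammonium bromide as positive control; AC50 from Hill-equation fits of qHTS concentration-response.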
Assay [15] in a line: Cell Viability - LYMP2-014 (AID 983). Further: nearly all actives have a fitted effect of over 50% in size. Further: potency means the concentration at half of the fitted maximal effect. The method, boiled down:
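LYMP2-014 human lymphoblastoid cells, 2500/well, treated 24 h at 37 C in complete medium; viability by CellTiter-Glo ATP luminescence after 30 min at room temperature. AC50 from Hill fits of qHTS concentration-response; tetraoctylammonium bromide positive control.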

The nature of assay [16]: Cell Viability - LYMP2-024 (AID 988). Further: nearly all actives have a fitted effect of over 60% in size. Further: potency means the concentration at half of the fitted maximal effect. In short, it runs like this: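 Human lymphoblastoid LYMP2-024 cells (2500/well) rested 5 hr, then treated with compound for 24 hr at 37 C in complete medium. Viability was measured as intracellular ATP by CellTiter-Glo luminescence. AC50 values came from Hill-equation fits.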
Assay [17] is described as follows: qHTS Assay for Lipid Storage Modulators (AID 1519; calls by dose curve; on activity change, negative = inhibition: on the % scale 0 is the no-effect control and ±100 the full control effect). The note with it: Drosophila S3 cells, BODIPY lipid droplet/cell ratio, laser cytometry, cells loaded with oleic acid. The method, boiled down: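 Cells seeded at 5,000 per well were treated with compounds over a concentration series and loaded with oleic acid (400 uM, as added). Lipid droplet fluorescence (488 nm excitation, 500-530 nm channel) was read by laser-scanning cytometry and normalized to 20 uM Triacsin C.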

For assay [18], the target named is Alpha-galactosidase A (Homo sapiens) (UniProt P06280). Put plainly: Counterscreen for Glucocerebrosidase Inhibitors: qHTS Assay for Human alpha-Galactosidase at pH 4.5 (AID 992). Further: 0% is about no effect. The method, boiled down: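 Enzyme at 2 nM final was combined with compound (0.7 nM to 77 uM) and 80 uM 4-methylumbelliferyl alpha-D-galactopyranoside in 50 mM citric acid, 0.005% Tween-20, pH 4.5. After 20 min at room temperature, fluorescence was read (Ex 365/Em 440 nm); AC50 came from Hill fits.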
Alpha-galactosidase A (Homo sapiens), sequence (P06280 whole entry, looked up): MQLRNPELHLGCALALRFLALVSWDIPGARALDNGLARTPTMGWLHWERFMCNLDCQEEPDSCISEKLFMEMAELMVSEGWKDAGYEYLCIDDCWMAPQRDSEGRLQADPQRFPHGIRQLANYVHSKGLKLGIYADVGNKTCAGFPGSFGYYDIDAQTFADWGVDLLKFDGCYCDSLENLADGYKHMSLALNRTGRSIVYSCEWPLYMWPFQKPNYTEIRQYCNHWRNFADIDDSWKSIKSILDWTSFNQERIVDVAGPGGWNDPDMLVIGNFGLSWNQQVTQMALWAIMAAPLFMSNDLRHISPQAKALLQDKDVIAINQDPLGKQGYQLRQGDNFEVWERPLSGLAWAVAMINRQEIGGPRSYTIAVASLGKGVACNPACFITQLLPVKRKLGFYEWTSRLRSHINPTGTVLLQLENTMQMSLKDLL

For assay [19], the target named is alpha-glucosidase (Oryza sativa, rice) (UniProt Q653V4). Put plainly: Counterscreen for Glucocerebrosidase Inhibitors: qHTS Assay for Rice alpha-Glucosidase at pH 5.0 (AID 997).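 Further: 0% = full activity with enzyme and -100% = basal without enzyme.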 In short, it runs like this:
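Rice alpha-glucosidase (4 nM final) with 400 uM 4-methylumbelliferyl-alpha-D-glucopyranoside in citrate buffer pH 5.0, 20 min at room temperature, stopped at pH 10; fluorescence 365/440 nm, compounds 0.7 nM–77 uM, AC50 from Hill fits.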

[20] abbreviates: measured here: cell count channel max response.
Where [21] appears, read: measured here: lipid channel max response.

DNA repair nuclease/redox regulator APEX1 (Homo sapiens), sequence (P27695 whole entry, looked up): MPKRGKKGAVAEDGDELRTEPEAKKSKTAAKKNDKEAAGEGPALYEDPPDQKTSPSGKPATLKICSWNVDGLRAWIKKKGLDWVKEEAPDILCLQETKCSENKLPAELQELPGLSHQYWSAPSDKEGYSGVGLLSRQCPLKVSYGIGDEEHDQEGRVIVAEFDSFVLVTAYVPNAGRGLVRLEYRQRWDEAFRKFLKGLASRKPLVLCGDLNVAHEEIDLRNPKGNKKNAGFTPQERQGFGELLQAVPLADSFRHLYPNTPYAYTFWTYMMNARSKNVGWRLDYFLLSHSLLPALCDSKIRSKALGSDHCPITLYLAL

With `N[C@H](CO)C(=O)O`, the Potency entry in [1], in assay [4], in [5] and in assay [6] was “inactive” each time. Moreover, the compound was called inactive in assay [2] and in assay [3].
For `Oc1c(I)cc(Cl)c2cccnc12`, the Potency in assay [7] and in assay [8] was 50.1 µM (active) throughout.
Turning to `CC(=O)O[C@]1(C(C)=O)CC[C@H]2[C@@H]3C[C@H](C)C4=CC(=O)CC[C@]4(C)[C@H]3CC[C@@]21C`, the Potency in [9] was 39.8 µM (active); in assay [7] it was 31.6 µM (active); in assay [10], 31.6 µM (active); in assay [11], 39.8 µM (active); in assay [12], 39.8 µM (active); in assay [13], 39.8 µM (active). Further, the Potency result in assay [14] and in assay [8] was “inactive” each time.
Consider `O=C(O)CCCCC(=O)O`, for which the Potency entry in assay [9], in assay [7], in assay [10], in assay [15], in [11] and in assay [12] was “inactive” throughout. Moreover, the Potency result in [13], in assay [16], in assay [14] and in assay [8] was “inactive” each time.
`CC(=O)Oc1ccc(C(c2ccc(OC(C)=O)cc2)c2ccccn2)cc1`: the Potency result in assay [9], in assay [7], in [10], in assay [15], in [11] and in assay [12] was “inactive” throughout. Moreover, the Potency result in [13], in assay [16], in assay [14] and in [8] was “inactive” throughout. Further, the activity change, negative = inhibition in [17] (at 25.7 µM (top of the series)) is -1.79% (inactive). Further, the max response in [17] (setting [20]) was -13.8%; in assay [17] (setting [21]) it was -14.3%.
Consider `Oc1cc(O)c2c(c1)O[C@H](c1ccc(O)c(O)c1)[C@H](O)C2`, for which the call in assay [18] and in assay [19] was inactive. The activity change, negative = inhibition in assay [17] (at 25.7 µM (top of the series)) is -1.15% (inactive) and 0.397% (inactive). Besides, the max response in [17] (setting [20]) is -2.18% and -16.1%; in assay [17] (setting [21]), -4.1% and -15.5%.
Consider `COc1cc(NS(C)(=O)=O)ccc1Nc1c2ccccc2nc2ccccc12`, for which the compound was called inactive in [18] and in assay [19]. Moreover, the activity change, negative = inhibition in [17] (at 57.5 µM (top of the series)) was 0.361% (inactive). The max response in assay [17] (setting [20]) was -18.5%; in assay [17] (setting [21]) it was -18.7%. Moreover, the Potency is 1 µM (active) in assay [4], 0.891 µM (active) in assay [5] and 0.891 µM (active) in assay [6].
As for `COc1cccc2c1C(=O)c1c(O)c3c(c(O)c1C2=O)C[C@@](O)(C(C)=O)C[C@@H]3O[C@H]1C[C@H](N)[C@H](O)[C@H](C)O1`, the Potency in [7] is 0.199 µM (active); in [10] it was 0.158 µM (active); in [12] it was 0.158 µM (active); in assay [13], 0.1 µM (active); in [16] it was 0.126 µM (active); in [14], 0.794 µM (active). Besides, the Potency in assay [8] is 1 µM (active).
Take `Oc1ccc(Cl)cc1Sc1cc(Cl)ccc1O`: the Potency result in assay [14] was “inactive”.
Consider `CNCCC(Oc1ccccc1C)c1ccccc1` (configuration not stated), for which, in [17] (at 57.5 µM (top of the series)), the activity change, negative = inhibition was 2.16% (inactive). The max response in assay [17] (setting [20]) turned out to be 19.1%; in assay [17] (setting [21]) it was 23.2%. Besides, the Potency result in assay [1] is “inactive”. Further, the outcome in assay [2] and in assay [3] was inactive. For the same compound, the Potency in [4] was 7.94 µM (active).
As to `NC(=NCCCCCCN=C(N)/N=C(\N)Nc1ccc(Cl)cc1)/N=C(\N)Nc1ccc(Cl)cc1`, the Potency in [9] is 39.8 µM (active); in assay [7] it was 39.8 µM (active); in assay [10], 39.8 µM (active); in assay [15], 39.8 µM (active); in assay [11], 50.1 µM (active); in assay [12], 39.8 µM (active). Further, the Potency in assay [13], in assay [16], in assay [14] and in [8] was 39.8 µM (active) throughout.
